Source: PubChem BioAssay (NCATS)
Inconclusive results are not listed. Calls of active or inactive are those of the source. Unless noted, calls follow the shape of the dose curve; as a rule, active = well fitted curve in the direction sought with a large enough effect; inconclusive = small, poorly fitted or top-dose-only effect, or another doubt; inactive = no such curve, though single readings can be large; an effect the other way counts as inactive or inconclusive.

What was measured:
[1] = molecular target: Glutathione peroxidase 1 (Homo sapiens) (UniProt P07203); assay: Primary qHTS Assay for Inhibitors of Recombinant Selenoprotein Glutathione Peroxidase 1 (GPX1) (AID 1845191); also: nearly all actives have a fitted effect of over 65% in size; also: potency is read from the fitted curve at half-maximal effect; as to activity, negative = inhibition: % is scaled to controls: 0 for no effect and ±100 for the full control effect
Glutathione peroxidase 1 (Homo sapiens), sequence (P07203 whole entry, looked up): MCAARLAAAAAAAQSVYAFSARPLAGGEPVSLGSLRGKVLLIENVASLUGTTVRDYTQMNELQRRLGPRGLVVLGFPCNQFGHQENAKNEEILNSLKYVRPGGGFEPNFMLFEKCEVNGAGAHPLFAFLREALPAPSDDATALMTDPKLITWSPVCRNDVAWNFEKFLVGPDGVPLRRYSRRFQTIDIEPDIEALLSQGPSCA
Outline: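 Recombinant GPX1 (10 nM final) was preincubated with compound for 30 min at room temperature, then reacted with 1 mM GSH, 0.5 mM CHP, 0.5 mM NADPH and 100 nM glutathione reductase; NADPH fluorescence (340/450 nm) was read at 0 and 15 min.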

[2] = molecular target: Phospholipid hydroperoxide glutathione peroxidase GPX4 (Homo sapiens) (UniProt P36969); assay: Primary qHTS Assay for Inhibitors of Recombinant Selenoprotein Glutathione Peroxidase 4 (GPX4) (AID 1845192); also: nearly all actives have a fitted effect of over 65% in size; as to activity change, negative = inhibition: series mostly up to about 50 µM; % is scaled to controls: 0 for no effect and ±100 for the full control effect
Phospholipid hydroperoxide glutathione peroxidase GPX4 (Homo sapiens), sequence (P36969 whole entry, looked up): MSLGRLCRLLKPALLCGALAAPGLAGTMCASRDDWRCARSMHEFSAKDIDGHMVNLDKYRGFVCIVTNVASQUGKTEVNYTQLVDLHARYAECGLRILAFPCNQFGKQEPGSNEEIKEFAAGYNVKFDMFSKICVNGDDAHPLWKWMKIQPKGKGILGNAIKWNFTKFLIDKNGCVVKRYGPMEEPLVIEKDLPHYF
Outline: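 GR-coupled readout: 100 nM GR, 1 mM GSH, 0.5 mM NADPH; NADPH fluorescence (ex 340/em 450 nm) read at t=0 and after 15 min RT. GPX4 200 nM, preincubated 30 min with compound; substrate 0.5 mM CHP.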

[3] = molecular target: Luciferin 4-monooxygenase (Photinus pyralis) (UniProt P08659); assay: Primary firefly luciferase (FLuc) qHTS assay for identification of artifact compounds. (AID 1845220); also: nearly all actives have a fitted effect of over 60% in size;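 as to activity change, negative = inhibition: series mostly up to about 54 µM; plate controls were DMSO vehicle for no effect and no enzyme for full effect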
Outline: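 qHTS, 15 min compound preincubation with substrate (10 uM luciferin, 10 uM ATP) at RT, then 10 nM FLuc; 5 min; luminescence; % inhibition vs no-enzyme/DMSO controls, 4-parameter Hill fit.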

[4] = Primary fluorescence-based thiol-reactive (MSTI) qHTS assay for identification of artifact compounds. (AID 1845221); also: nearly all actives have a fitted effect of over 65% in size; also: potency is read from the fitted curve at half-maximal effect;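 as to activity change, negative = thiol reactive: series mostly up to about 54 µM; thiol-reactive compounds lower the probe fluorescence signal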
Outline: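 MSTI probe at 4 uM final in 2% DMSO/PBS pH 7.4; compounds, 1 h at room temperature in dark. Fluorescence Ex/Em 525/598 nm, normalised to Acetyl-MSTI and MSTI, fitted to 4-parameter Hill.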

[5] = Primary redox qHTS assay for identification of artifact compounds. (AID 1845223);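 also: 0% = DMSO and 100% = reference compound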
Outline: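 Amplex Red (25 uM) and HRP (250 mU/mL) in HBSS, with compounds for 15 min, then 250 uM DTT for 30 min, room temperature, dark. Fluorescence 525/598 nm read; normalized to DMSO and 10 uM DA3003; Hill fit.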

[6] = tested on: Nanoluciferase (engineered Oplophorus gracilirostris luciferase); assay: Primary Nanoluciferase (NLuc) qHTS assay for identification of artifact compounds. (AID 1845222);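 also: series mostly up to about 54 µM; 0% = DMSO and -100% = no enzyme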
Outline: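 Luminescence read-out of secreted NLuc in S16 cell conditioned medium (1:55); compounds tested with 15 min RT preincubation, then Nano-Glo substrate 1:100, 5 min. % inhibition vs no-enzyme and DMSO controls, 4-parameter Hill fit.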

[7] = qHTS drug screen for cell cycle checkpoint inhibitors in PARPi-resistant BRCA-mutant ovarian cancer cell lines. (AID 1963452; calls by dose curve; also: potency is read from the fitted curve at half-maximal effect); conditions: PEO1/OlaR viability, CellTiter-Glo luminescence, 96 h; for Z-AUC: stronger effect = lower value
Outline: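 PEO1, PEO4 and PEO1/OlaR ovarian cancer cells, 600 per well, exposed 96 h at 37C to a dilution series. Viability read by CellTiter-Glo luminescence, normalized to DMSO and empty wells; activity summarized as Z-AUC.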

[8] = measured here: PEO1 parental Z-AUC

C=C(C(=O)O)C1CCC2(C)CCCC(C)(O)C2C1 (stereo not drawn)
active: Potency [4] 21.2 µM
inactive: Potency [1] | Potency [2] | Potency [3] | Potency [5]

COc1cccc(Nc2ncnn3ccc(CN4CC[C@@H](N)[C@H](O)C4)c23)c1
active: Potency [7] 2.19 µM
inactive: Potency [1] | Potency [2] | Potency [3] | Potency [4] | Potency [6]
-1.16: Z-AUC ([7]; measured here: PEO4 Z-AUC)
-1.46: Z-AUC [7, 8]

Cc1ccc(S(=O)(=O)c2ccc([N+](=O)[O-])o2)cc1
inactive: Potency [1] | Potency [2] | Potency [3] | Potency [5]
active: Potency [4] 10.6 µM

O=C1NC(=O)C(c2cn(-c3ccccc3)nc2-c2ccc(F)cc2)N1 (stereo not drawn)
inactive: Potency [1] | Potency [2] | Potency [3] | Potency [4] | Potency [5]

COc1cc(C(=O)OC[C@@]2(O)CO[C@@H](O[C@H]3[C@H](Oc4ccc(C(=O)O)cc4OC)O[C@H](CO)[C@@H](O)[C@@H]3O)[C@@H]2O)ccc1O
inactive: Potency [1] | Potency [2] | Potency [3] | Potency [4] | Potency [5]

C[C@H]1CC[C@@H]2N(C1)C[C@@H]1[C@H]([C@@H](O)[C@H](O)[C@]3(O)[C@H]1C[C@@]14OC5(O)[C@@H](C[C@@H](O)[C@@H]31)[C@]4(C)CC[C@@H]5O)[C@]2(C)O
inactive: Potency [1] | Potency [2] | Potency [3] | Potency [4] | Potency [5]

C=C1C(=O)OC2C1C(O)CC1(C)C(O)CCC(C=O)C21 (stereo not drawn)
inactive: Potency [1] | Potency [2] | Potency [3] | Potency [4] | Potency [5]

Cc1ccc(Cc2c(C)nc3nc(SCC(=O)NCCN4CCNCC4)nn3c2C)cc1
inactive: Potency [1] | Potency [2] | Potency [3] | Potency [4] | Potency [5]

C=C[C@H]1C(O[C@@H]2O[C@H](CO)[C@@H](O)[C@H](O)[C@H]2O)OC=C2C(=O)N3CCc4c([nH]c5ccccc45)[C@H]3C[C@H]21 (stereo partly drawn)
inactive: Potency [1] | Potency [2] | Potency [3] | Potency [4] | Potency [5]

COC(=O)CCSCc1ccc(-c2onc(C)c2NC(=O)OC(C)c2ccccc2Cl)cc1 (stereo not drawn)
inactive: Potency [1] | Potency [2] | Potency [3] | Potency [4] | Potency [5]

COC(=O)CCc1cc2ccoc2c(OC)c1O[C@@H]1O[C@H](CO)[C@@H](O)[C@H](O)[C@H]1O
inactive: Potency [1] | Potency [2] | Potency [3] | Potency [4] | Potency [5]

Cc1c[nH]c2nccc(Oc3c(F)cc(Nc4cc(Cl)nc(N)n4)cc3F)c12
inactive: Potency [1] | Potency [2] | Potency [3] | Potency [4] | Potency [5]

CC(=O)N1CCc2ccc(O)c(OC3OC(COC4OCC(O)(CO)C4O)C(O)C(O)C3O)c2C1Cc1ccc(O)cc1 (stereo not drawn)
inactive: Potency [1] | Potency [2] | Potency [3] | Potency [4] | Potency [5]

O=C(Nc1ccc(S(=O)(=O)C(F)(F)F)cc1)C1=CCN(c2ncccc2C(F)(F)F)CC1
inactive: Potency [1] | Potency [2] | Potency [3] | Potency [4] | Potency [5]

O=C(c1cn(Cc2cncn2Cc2ccc(Br)cc2)cc1-c1cccc2ccccc12)N1CCOCC1
inactive: Potency [1] | Potency [2] | Potency [3] | Potency [4] | Potency [5]

COc1cc(Br)c(S(=O)(=O)Nc2ccc(C(F)(F)F)c(O[C@@H]3CCN(C)C3)c2)cc1OC
inactive: Potency [1] | Potency [2] | Potency [3] | Potency [4] | Potency [5]

CCC(Nc1ncnc2nc[nH]c12)c1nc2cccc(F)c2c(=O)n1-c1ccccc1 (stereo not drawn)
inactive: Potency [1] | Potency [2] | Potency [3] | Potency [4] | Potency [5]

C=C(C)C1Cc2cc(C(=O)OC3OC(CO)C(O)C(O)C3O)ccc2O1 (stereo not drawn)
active: Potency [4] 9.27 µM
inactive: Potency [1] | Potency [2] | Potency [3] | Potency [5]

CCN1CCN(Cc2ccc(Nc3ncc(F)c(-c4cc(F)c5nc(C)n(C(C)C)c5c4)n3)nc2)CC1
inactive: Potency [1] | Potency [2] | Potency [3] | Potency [4] | Potency [6] | Z-AUC [7] 0.0865
0.621: Z-AUC ([7]; measured here: PEO4 Z-AUC)
0.712: Z-AUC [7, 8]

CC(=O)C1=CCC2C3CCC4CC(O[C@@H]5O[C@H](CO)[C@@H](O[C@@H]6O[C@@H](C)[C@H](O)[C@@H](O)[C@H]6O)[C@H](O)[C@H]5O[C@@H]5O[C@H](CO)[C@@H](O)[C@H](O)[C@H]5O)CCC4(C)C3CCC12C (stereo partly drawn)
inactive: Potency [1] | Potency [2] | Potency [3] | Potency [4] | Potency [5]

CC1(C(=O)O)CCCC2(C)C3CCC4CC3(CCC12)CC4=O (stereo not drawn)
inactive: Potency [1] | Potency [2] | Potency [3] | Potency [4] | Potency [5]

Cc1oc2ccccc2c1CNC(=O)NCc1cccs1
inactive: Potency [1] | Potency [2] | Potency [3] | Potency [4] | Potency [5]

CC1(C)CCCC2(C)C=C(C(=O)O)C(O)CC12 (stereo not drawn)
inactive: Potency [1] | Potency [2] | Potency [3] | Potency [4] | Potency [5]

CC1=CCC(C(C)(C)O[C@@H]2O[C@H](CO[C@@H]3O[C@@H](C)[C@H](O)[C@@H](O)[C@H]3O)[C@@H](O)[C@H](O)[C@H]2O)CC1 (stereo partly drawn)
inactive: Potency [1] | Potency [2] | Potency [3] | Potency [4] | Potency [5]

CN1CCN(C(=O)c2ccc3cc(CCNc4ncnc5ccc(C#N)cc45)ccc3c2)CC1
-0.499: Z-AUC ([7]; measured here: PEO4 Z-AUC)
inactive: Potency [1] | Potency [2] | Potency [3] | Potency [4] | Potency [6] | Z-AUC [7] -0.0214
-0.289: Z-AUC [7, 8]

C[C@@]1(O)[C@H](O)[C@@H](CO)O[C@H]1n1ccc(N)nc1=O
inactive: Potency [1] | Potency [2] | Potency [3] | Potency [4] | Potency [5]

Cc1[nH]c2ccccc2c1CCNC(=O)c1ccccc1F
active: Potency [4] 4.23 µM
inactive: Potency [1] | Potency [2] | Potency [3] | Potency [5]

CC1OC(OC2C(CO)OC(OCC3OC(OC(=O)C45CCC(C)(C)CC4C4=CCC6C7(C)CCC(OC8OC(CO)C(O)C(OC9OC(CO)C(O)C(O)C9O)C8O)C(C)(C)C7CCC6(C)C4(C)CC5)C(O)C(O)C3O)C(O)C2O)C(O)C(O)C1OC1OC(CO)C(O)C(O)C1O (stereo not drawn)
inactive: activity, negative = inhibition [1] -12.6% [at 9.52 µM] | activity change, negative = inhibition [2] -8.53% [at 9.73 µM] | activity change, negative = inhibition [3] -3.46% [at 11.6 µM] | activity change, negative = thiol reactive [4] 208% [at 11.5 µM] | redox activity (% of DA3003) [5] 10.1% [at 11.5 µM]

CC1COC2(OC3CC4C5CC(O[C@@H]6O[C@H](C)[C@@H](O[C@@H]7O[C@@H](C)[C@H](O)[C@@H](O)[C@H]7O)[C@H](O)[C@H]6O)C6CC(O)CCC6(C)C5CCC4(C)C3C2C)C(O)C1 (stereo partly drawn)
inactive: Potency [1] | Potency [2] | Potency [3] | Potency [4] | Potency [5]

COc1cc(N)c(Cl)cc1C(=O)NC[C@@H]1CCN2CCC[C@@H]12
inactive: Potency [1] | Potency [2] | Potency [3] | Potency [6]

CC(C)(C)Nc1nc(Nc2ccc(C(N)=O)cc2)cc(N)c1C#N
inactive: Potency [2] | Potency [3] | Potency [6]
active: Potency [1] 22.7 µM

COC(=O)C1=C2Nc3ccccc3C23CCN2CCCC(C(C)O)(C1)C23 (stereo not drawn)
inactive: Potency [1] | Potency [2] | Potency [3] | Potency [6]

CC1=C(C(=O)O[C@@H]2O[C@H](COC3OCC(O)C(O)C3O)[C@@H](O)[C@H](O)[C@H]2O)C(C)(C)CCC1 (stereo partly drawn)
inactive: Potency [1] | Potency [2] | Potency [3] | Potency [6]

C/C=C/C(O)C1OC(=O)CC1Nc1ccc(C(=O)O)cc1 (stereo not drawn)
inactive: Potency [1] | Potency [2] | Potency [3] | Potency [6]

CO[C@H]1C[C@@H]2CC[C@@H](C)[C@@](O)(O2)C(=O)C(=O)N2CCCC[C@H]2C(=O)O[C@H]([C@H](C)C[C@H]2CC[C@@H](OP(C)(C)=O)[C@H](OC)C2)CC(=O)[C@H](C)/C=C(\C)[C@@H](O)[C@@H](OC)C(=O)[C@H](C)C[C@H](C)/C=C/C=C/C=C/1C
inactive: Potency [1] | Potency [2] | Potency [3] | Potency [6]

COc1cc(NC(=O)Nc2cccc(CNC(=O)O[C@H]3CCOC3)c2)ccc1-c1cnco1
inactive: Potency [1] | Potency [2] | Potency [3] | Potency [6]

C=C1C(OC2OCC(O)C(O)C2O)CC2C(C)(C)C(O)CCC2(C)C1CC/C(C)=C\CO (stereo not drawn)
inactive: Potency [1] | Potency [2] | Potency [3] | Potency [6]

FC(F)(F)c1ccc(Nc2nc(-c3c(C(F)(F)F)nc4ccccn34)cs2)cc1
inactive: Potency [1] | Potency [2] | Potency [3] | Potency [4] | Z-AUC [7] -2.12
-1.08: Z-AUC [7, 8]
-1.77: Z-AUC ([7]; measured here: PEO4 Z-AUC)

CC(O)/C=C/C1OC(=O)CC1Nc1ccc(C(=O)O)cc1 (stereo not drawn)
inactive: Potency [1] | Potency [2] | Potency [3] | Potency [6]

C/C=C/C1=CC2=C(CO1)C(=O)C(C)(O)C(OC(=O)c1c(C)cc(OC)cc1O)C2 (stereo not drawn)
inactive: Potency [1] | Potency [2] | Potency [3] | Potency [6]

CC(C(O)/C=C/C(C)(C)O)C1CCC2(C)C3C(=O)C=C4C(CCC(O)C4(C)C)C3(C)CCC12C (stereo not drawn)
inactive: Potency [1] | Potency [2] | Potency [3] | Potency [4] | Potency [5]

Cc1cc(C)c(CNC(=O)c2cc(-c3ccc(CN4CCOCC4)cc3)cc3c2cnn3C2CCCC2)c(=O)[nH]1
-0.591: Z-AUC [7, 8]
inactive: Potency [1] | Potency [2] | Potency [3] | Potency [4] | Potency [5] | Z-AUC [7] 0.564
0.1: Z-AUC ([7]; measured here: PEO4 Z-AUC)

COc1ccc(CC2C(=O)NC(C)C(=O)N(C)C3Cc4ccc(cc4)Oc4cc(ccc4OC4OC(CO)C(O)C(O)C4O)CC(C(=O)NC(C)C(=O)NC(C)C(=O)N2C)N(C)C3=O)cc1 (stereo not drawn)
inactive: Potency [1] | Potency [2] | activity change, negative = inhibition [3] -7.7% [at 11.6 µM] | activity, negative = inhibition [6] -5.37% [at 11.6 µM]
